# Experimental data published in PubChem BioAssay.
# Several values for one entry are separate records, joined by “and”; a condition that tells them apart may be missing. Equal entries are not always repeated. Activity calls are given as the source filed them. Rule as the data show it, unless noted: active = parasite load remaining mostly below about 12% (no sharp cut-off); inactive = mostly above about 10%.
# What was measured:
# [1] = hESC survival regulators, cell-based (AID 493140; call rule not given here;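 also: cells exposed to compounds for four days before counting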); conditions: human embryonic stem cell survival screen; stronger effect = higher value
# [2] = liver-stage malaria parasite growth inhibition, primary screen, cell-based, HepG2, luciferase luminescence, HepG2 viability (AID 624349);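 also: 100% = mean of DMSO negative control wells on the same plate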; conditions: P. berghei liver stage in HepG2, luciferase luminescence, concentration not given here; parasite load remaining: stronger effect = lower value; viability: measured here: HepG2 viability without parasites
# [3] = stimulators of nuclear beta-catenin in C2C12, primary screen, imaging, WNT3A-conditioned medium, mouse C2C12, NPC library (AID 1117326; in the data active = nuclear beta-catenin stimulation mostly above about 4.2%, no sharp cut-off; inactive = mostly below about 10%); conditions: stronger effect = higher value
# [4] = stimulators of insulin release from INS-1E, primary screen, cell-based, 5 mM glucose, NPC library (AID 1117329;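 active = compound raises insulin release from rat beta cells at 5 mM glucose, no numeric limit stated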); conditions: rat INS-1E insulin secretion, at 10 µM, stronger effect = higher value
# [5] = growth inhibition of GSK3B-pretreated HCT116 cells – cell-based, CellTiter-Glo, 0.2 to 20 µM (AID 1117336;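 active = compounds lowering colon cancer cell viability after pretreatment blocking the GSK3B kinase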); conditions: HCT116 viability after GSK3B inhibitor, at 20 µM, stronger effect = higher value
# [6] = inhibition of endothelial tube formation, primary screen, imaging, VEGF stimulated, CD31 staining, tube area, NPC library (AID 1117340;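 active = compound that reduces growth-factor-driven endothelial tube area in a mixed cell culture, no cutoff stated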); conditions: VEGF-stimulated ADSC/ECFC co-culture, at 10 µM, stronger effect = higher value
# [7] = glucagon-like peptide 1 release enhancers, primary assay, NCI-H716 cell line, NPC library (AID 1117341;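 active = compound raises GLP1 secretion from the human gut endocrine cells, with no numeric limit stated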); conditions: NCI-H716 cells, at 10 µM, stronger effect = higher value
# [8] = HCT116 colon cancer cell growth inhibition, primary screen, CellTiter-Glo luminescence, NPC library (AID 1117342;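 active = compounds that lower survival of HCT116 colon cancer cells in the luminescence readout, no numeric limit stated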); conditions: at 20 µM (top of the series)
# [9] = CellTiter-Glo luminescent readout of SW480 viability loss, NPC library primary (AID 1117343;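 active = compounds that lower viability of the colon cancer cells in the luminescence readout, with no numeric limit stated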); conditions: CellTiter-Glo luminescence; at 20 µM (top of the series) unless noted
# [10] = decreased DLD-1 cellular survival, CellTiter-Glo luminescent readout, NPC compound collection, primary HTS (AID 1117346;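 active = compounds that lower survival of DLD-1 colon cancer cells in the luminescence readout, no cutoff given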); conditions: DLD-1 viability, CellTiter-Glo luminescence; at 20 µM (top of the series)
# [11] = differential killing of epithelial or mesenchymal cells, primary screen, imaging, PC-3E GFP, TEM4-18 mCherry, co-culture (AID 1345086;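 active = compounds killing one labelled cell type while sparing the other, by normalised counts and ratio limits, not self-fluorescent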;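 as to all read-outs here: cells exposed to compound for 72 h before imaging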;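 as to red/green cell ratio (normalised): normalised mesenchymal count divided by normalised epithelial count so high means epithelial killing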); conditions: imaging cell counts, at 1 µM; for red/green cell ratio (normalised): actives lie on both sides, counts scaled to control wells, 1 = unselective
# [12] = survival rescue of mitochondrial mutant cells in low glucose, primary screen, MELAS cybrids, Rieske KO mouse fibroblasts, CellTiter-Glo (AID 1508586;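 active = mean z-score across replicates of 1.96 or higher in either the MELAS or the Rieske mutant cell line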;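 also: z relative to plate mean and SD of compound and empty wells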)
# [13] = target: NAD(+) hydrolase SARM1 (Homo sapiens) (UniProt Q6SZW1); assay: SARM1 TIR NADase inhibitors, cell lysate, NAD-Glo luminescence (AID 1508614;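 active = compound whose remaining NAD level is above about 45 nM, limit read from the data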;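 also: higher remaining NAD means stronger inhibition of SARM1 NADase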); conditions: SAM-TIR HEK293T lysate NADase, at 1 µM, stronger effect = higher value
# Sequence of NAD(+) hydrolase SARM1 (Homo sapiens) (Q6SZW1 whole entry, looked up): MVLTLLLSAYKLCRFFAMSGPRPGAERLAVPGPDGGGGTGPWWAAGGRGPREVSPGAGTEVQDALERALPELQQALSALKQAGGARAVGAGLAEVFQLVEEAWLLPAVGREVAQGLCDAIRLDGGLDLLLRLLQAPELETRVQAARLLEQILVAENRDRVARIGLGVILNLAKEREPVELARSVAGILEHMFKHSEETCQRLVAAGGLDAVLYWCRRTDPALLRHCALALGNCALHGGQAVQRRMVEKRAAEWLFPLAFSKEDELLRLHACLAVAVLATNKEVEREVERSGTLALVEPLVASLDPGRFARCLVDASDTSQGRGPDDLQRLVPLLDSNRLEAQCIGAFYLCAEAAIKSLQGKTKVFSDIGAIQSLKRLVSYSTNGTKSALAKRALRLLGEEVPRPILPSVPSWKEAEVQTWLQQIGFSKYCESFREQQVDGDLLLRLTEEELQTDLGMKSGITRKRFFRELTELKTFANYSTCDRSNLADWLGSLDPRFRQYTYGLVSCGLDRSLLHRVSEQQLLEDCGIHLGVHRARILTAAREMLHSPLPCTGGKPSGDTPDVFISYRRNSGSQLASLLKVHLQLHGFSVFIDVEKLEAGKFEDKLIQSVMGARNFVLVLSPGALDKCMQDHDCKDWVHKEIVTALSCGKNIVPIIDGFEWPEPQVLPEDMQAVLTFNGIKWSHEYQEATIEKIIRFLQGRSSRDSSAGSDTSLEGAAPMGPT
# [14] = sensitizers of A549 cells to miR-34 induction, primary screen, imaging, A549 dox-inducible miR-34, nuclei and caspase counts (AID 1347080;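 active = compounds whose cell count with miR-34 switched on is under 0.7 times the count with it off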); conditions: A549 miR-34 inducible, Hoechst nuclei count, 48 h
# [15] = LFS_MB_P medulloblastoma growth inhibition, cell-based, chromothripsis tumors, cisplatin or BGB combos (AID 1671449; in the data active = inhibition above about 80%;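 also: cells exposed for 96 hours; 0% = vehicle DMSO and 100% = killing by high DMSO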); conditions: LFS_MB_P medulloblastoma cells
# [16] = HDN33 neuroblastoma growth inhibition, cell-based, chromothripsis tumors, cisplatin or BGB combos (AID 1671450; in the data active = inhibition above about 80%;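 also: cells exposed to compound for four days; 0% = vehicle DMSO and 100% = cell killing by high DMSO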); conditions: HDN33 neuroblastoma cells, stronger effect = higher value
# [17] = ICB984 medulloblastoma cell growth inhibition, synergistic combos for chromothripsis tumors, cisplatin or BGB combos (AID 1671451; call rule not given here;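 also: cells exposed for 96 hours before readout; 0% = vehicle DMSO and 100% = killing by high DMSO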); conditions: ICB984 medulloblastoma cells, drug combinations, stronger effect = higher value
# [18] = HTB85 osteosarcoma cell growth inhibition, synergistic combos for chromothripsis tumors, BGB or cisplatin IC20 combos (AID 1671453; in the data active = inhibition above about 80%;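 also: cells exposed for 96 hours before readout; 0% = vehicle DMSO and 100% = high DMSO killing control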); conditions: HTB85 osteosarcoma cells, drug combinations, stronger effect = higher value
# [19] = MDA-MB-436 breast carcinoma cell growth inhibition, synergistic combos for chromothripsis tumors, BGB or cisplatin combos (AID 1671458; call rule not given here;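 also: cells exposed for 96 hours; 0% = vehicle DMSO and 100% = killing by high DMSO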); conditions: MDA-MB-436 breast carcinoma growth inhibition, drug combinations, stronger effect = higher value
# [20] = measured here: epithelial PC-3E GFP cell survival
# [21] = measured here: mesenchymal TEM4-18 mCherry cell survival
# [22] = MELAS cybrid survival, CellTiter-Glo 48 h, stronger effect = higher value
# [23] = Rieske KO mouse fibroblast survival, CellTiter-Glo 72 h
# [24] = stronger effect = lower value, cell number ratio, induced over uninduced
# [25] = measured here: relative caspase fold change +Dox/-Dox
# [26] = measured here: total cells with miR-34 induction, stronger effect = lower value
# [27] = measured here: total cells without miR-34 induction
structure (smiles),measurement,setting,value
NC(N)=NC(N)=NCCc1ccccc1,survival,[1],15 (inactive)
same,parasite load remaining,[2],-0.135% (inactive) and 69.8% (inactive) and 0.98% (inactive)
same,viability,[2],41.9% and 91.2% and 89.5%
same,nuclear beta-catenin stimulation,[3]; at 10 µM,0% (inactive)
same,nuclear beta-catenin stimulation,"[3]; stimulation, at 2 µM",1.1%
same,insulin secretion stimulation,[4],-0.2% (inactive)
same,viability decrease,[5],27.4% (inactive)
same,tube area decrease,[6],27.6% (inactive)
same,GLP1 secretion stimulation,[7],-0.4% (inactive)
same,inhibition of viability,[8],9.6% (inactive)
same,viability decrease (inhibition),[9],70.3% (active)
same,viability decrease (inhibition),[10],9.45% (inactive)
same,red/green cell ratio (normalised),[11],0.86 (inactive)
same,normalised cell number,[11]; [20],1.06
same,normalised cell number,[11]; [21],0.91
same,z-score,[12]; [22],-0.896 (inactive) and -0.373 (inactive) and -0.362 (inactive)
same,z-score,[12]; [23],-0.647 and 0.306 and -0.384
same,remaining NAD,[13],10 nM (inactive)
CN1CCN(c2c(F)cc3c(=O)c(C(=O)O)cn(CCF)c3c2F)CC1,parasite load remaining,[2],13% (inactive)
same,viability,[2],62.5%
same,nuclear beta-catenin stimulation,[3]; at 10 µM,0.3% (inactive)
same,nuclear beta-catenin stimulation,"[3]; stimulation, at 2 µM",0.9%
same,insulin secretion stimulation,[4],-1% (inactive)
same,viability decrease,[5],-13.8% (inactive)
same,tube area decrease,[6],12.8% (inactive)
same,GLP1 secretion stimulation,[7],7.1% (inactive)
same,inhibition of viability,[8],4.1% (inactive)
same,viability decrease (inhibition),[9],4.9% (inactive)
same,viability decrease (inhibition),[10],-10.7% (inactive)
same,red/green cell ratio (normalised),[11],1.08 (inactive)
same,normalised cell number,[11]; [20],1.16
same,normalised cell number,[11]; [21],1.24
same,fold change,[14]; [24],0.864 (inactive)
same,fold change,[14]; [25],1.53
same,cell count,[14]; [26],9860
same,cell count,[14]; [27],11400
same,z-score,[12]; [22],-0.514 (inactive) and -0.443 (inactive)
same,z-score,[12]; [23],-0.857 and -0.453
same,inhibition,"[15]; at 0.5 µM, stronger effect = higher value",2.95% (inactive)
same,inhibition,"[15]; measured here: combination with BGB IC20, at 0.005 µM",20.9%
same,inhibition,"[15]; measured here: combination with BGB IC40, at 0.005 µM",16.6%
same,inhibition,"[15]; measured here: combination with BGB IC40, at 0.05 µM",22.7%
same,inhibition,"[15]; measured here: combination with cisplatin, at 0.5 µM, stronger effect = higher value",-9.55%
same,inhibition,"[15]; measured here: combination with cisplatin, at 5 µM, stronger effect = higher value",1.02%
same,inhibition,"[16]; BGB combo, at 5 µM",17.4%
same,inhibition,[16]; at 0.5 µM,15.1% (inactive)
same,inhibition,"[16]; cisplatin combo, at 5 µM",34.1%
same,inhibition,"[16]; measured here: with BGB IC20 combination, at 0.5 µM",12.4%
same,inhibition,"[16]; measured here: with cisplatin IC20 combination, at 0.5 µM",22.9%
same,inhibition,"[16]; single agent, at 5 µM",6.61%
same,inhibition,"[17]; BGB IC20 combo, at 0.005 µM",3.45%
same,inhibition,"[17]; BGB IC40 combo, at 0.005 µM",12%
same,inhibition,"[17]; BGB IC40 combo, at 0.05 µM",3.66%
same,inhibition,[17]; at 0.5 µM,-15.4% (inactive)
same,inhibition,"[17]; cisplatin combo, at 0.05 µM",0.969%
same,inhibition,"[17]; cisplatin combo, at 0.5 µM",-17.2%
same,inhibition,"[17]; cisplatin combo, at 5 µM",-29.4%
same,inhibition,"[17]; measured here: 5 uM single agent, at 5 µM",-20.3%
same,inhibition,[18]; at 0.5 µM,2.85% (inactive)
same,inhibition,"[18]; measured here: with BGB IC20, at 0.5 µM",3.83%
same,inhibition,"[18]; measured here: with BGB IC20, at 5 µM",4.56%
same,inhibition,"[18]; measured here: with cisplatin IC20, at 0.5 µM",-12%
same,inhibition,"[18]; measured here: with cisplatin IC20, at 5 µM",-2.52%
same,inhibition,"[18]; single agent, at 5 µM",7.25%
same,inhibition,[19]; at 0.5 µM,2.48% (inactive)
same,inhibition,"[19]; measured here: BGB combination, at 0.5 µM",6.04%
same,inhibition,"[19]; measured here: BGB combination, at 5 µM",-1.46%
same,inhibition,"[19]; measured here: cisplatin combination, at 0.5 µM",-0.921%
same,inhibition,"[19]; measured here: cisplatin combination, at 5 µM",-0.504%
CC(=O)c1ccc2c(c1)N(CCCN(C)C)c1ccccc1S2,survival,[1],4.75 (inactive)
same,parasite load remaining,[2],84% (inactive) and 65.2% (inactive) and 28% (inactive)
same,viability,[2],104% and 77.6% and 98.4%
same,nuclear beta-catenin stimulation,[3]; at 10 µM,0.3% (inactive)
same,nuclear beta-catenin stimulation,"[3]; stimulation, at 2 µM",1.4%
same,insulin secretion stimulation,[4],17.4% (inactive)
same,viability decrease,[5],50.2% (active)
same,tube area decrease,[6],12.5% (inactive)
same,GLP1 secretion stimulation,[7],11.1% (inactive)
same,inhibition of viability,[8],55.9% (active)
same,viability decrease (inhibition),[9],110% (active)
same,viability decrease (inhibition),[10],24.9% (inactive)
same,red/green cell ratio (normalised),[11],0.9 (inactive)
same,normalised cell number,[11]; [20],0.98
same,normalised cell number,[11]; [21],0.88
same,fold change,[14]; [24],0.938 (inactive) and 0.873 (inactive) and 0.834 (inactive)
same,fold change,[14]; [25],0.931 and 1.11 and 5.05
same,cell count,[14]; [26],3460 and 8350 and 10600
same,cell count,[14]; [27],3690 and 9570 and 12700
same,z-score,[12]; [22],-0.172 (inactive)
same,z-score,[12]; [23],0.00604
same,remaining NAD,[13],10 nM (inactive)
